# From PubChem BioAssay (NCI)
# About 83,000 compounds went through this panel and 20% of them were active in at least one assay; those are over-represented in the sample as a whole.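 The test compound was applied at a single concentration to cells in 96-well plates for 48 hours, and percent growth was recorded.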 Values without a mark were called inactive. The source made the active and inactive calls. The calls were made as follows: active = growth percent below 10; inactive = the rest.
# Tested on: MDA-MB-435 melanoma
# Assay: NCI-60 one-dose screen, 48 h (100 = growth as untreated, 0 = no growth, -100 = all killed)
# Settings: 10 µM unless noted
row,SMILES,growth
1,CN(c1cc2ncc(=O)[nH]c2cc1NC(N)=NCc1ccc(Cl)cc1)C1CCCCC1,40.2%
2,O=C1/C(=C\c2ccc3nccnc3c2)SC(=S)N1CCc1ccc(O)cc1,93.2%
3,Cc1ccc(C[P+](c2ccccc2)(c2ccccc2)c2ccccc2)cc1,4.92% (active)
4,COc1ccc(/C=N/C2=C(C#N)C(c3ccccc3)c3ccc4ccccc4c3O2)cc1 (stereo not given),-56.3% (active)
5,COCCOc1cc2ncnc(N3CCN(c4cc(S(C)(=O)=O)c(C)cc4Cl)CC3)c2cc1OCCOC,105%
6,C#COc1cccc(Nc2c(C#N)cnc3ncc(NC(=O)CCl)cc23)c1,41.4% [6.25 µM]
7,O=c1[nH]c(-c2ccccc2)nc2sc3cc(O)ccc3c12,85.9%
8,CN1C(=O)/C(=C\c2nc([P+](c3ccccc3)(c3ccccc3)c3ccccc3)c(N3CCOCC3)o2)SC1=S,60%
9,CC(C)Cn1cnc2c(=O)[nH]c(N)nc21,109%
10,CCSc1nc2scc(C)c2c(=O)[nH]1,105%
11,NC(N)=NCCCCCNc1noc(Cc2c[nH]c3cc(Br)ccc23)n1,87.7%
12,Cc1[nH]c(C(=O)Nc2ccccc2OC2CCNCC2)c(Cl)c1Cl,-40.3% (active)
13,O=C1NC(=O)C(Cc2ccc(OCc3ccc(-c4ccc(Cl)cc4Cl)cc3)cc2)S1 (stereo not given),24.5%
14,Ic1ccc(OCCCCn2ccnc2)cc1,73%
15,Cn1ccnc1C(=O)/C=C/c1ccc(CC(=O)Nc2cc(C(F)(F)F)cc(C(F)(F)F)c2)cc1,68.5%
16,COc1cc2c(cc1OCCCN1CCN(CCCOc3cc4c(cc3OC)C(=O)N3CC(F)(F)C[C@H]3C=N4)CC1)N=C[C@@H]1CC(F)(F)CN1C2=O,69%
17,COc1ccc2c(c1)c(-c1nc(-c3c[nH]c4ccncc34)cs1)cn2C,-92.3% (active)
18,Cc1nc2sc(C(=O)Nc3cccc(Br)c3)c(N)c2cc1C(O)c1ccccc1 (stereo not given),4.05% (active)
19,Nc1nc(-c2ccc(Cl)cc2)nc2c1sc(=S)n2-c1ccccc1,57.4%
20,O=C(CSc1oc(-c2ccccc2)nc1S(=O)(=O)c1ccccc1)Nc1ccc(F)cc1,94.8%

row,SMILES,growth
1,O=C1Nc2ccccc2/C1=C/c1nc2ccccc2c(=O)[nH]1,104%
2,COc1ccc(C/C(C)=C(\c2ccc(Cl)cc2)c2ccc(OCCN3CCCCC3)cc2)cc1,102%
3,O=C(N/N=C/c1ccc(Cl)cc1)c1[nH]c2ccc(Cl)cc2c1-c1ccccc1,-33.3% (active)
4,Nc1n[nH]c2ccc([C@H]3[C@@H]4C5CCC(C5)[C@@H]4c4c(ccc5[nH]ncc45)N3S(=O)(=O)C3CC3)cc12 (stereo not given in full),-35.3% (active)
5,CC/C(=C(/c1ccc(Cl)cc1)c1ccc(OCCN(C)C)cc1)c1ccc(Cl)cc1,73.1%
6,Cn1cc(-c2nonc2-c2cn(C)c3ccccc23)c2ccccc21,-34.3% (active)
7,Clc1ccc(/C=N\N=C\c2ccc(Cl)c(Cl)c2)cc1Cl,101%
8,CCN(CC)CCCCCNc1cc(OC(=O)c2ccc(Cl)cc2)cc2cccnc12,120%
9,CC(C)=CCCC(C)c1ccc(C)c2c1OCN(CCCCCO)C2 (stereo not given),97.1%
10,N#Cc1nc(-c2ccc(Cl)cc2)oc1S(=O)(=O)N1CCN(c2ccc(F)cc2)CC1,100%
11,COC(=O)[C@]12CCC(C)(C)C[C@H]1[C@H]1/C(=N/OCCc3nn[nH]n3)C[C@@H]3[C@@]4(C)CC[C@H](OC(C)=O)C(C)(C)[C@@H]4CC[C@@]3(C)[C@]1(C)CC2,31.4%
12,COc1ccc(C(=O)C/C(=C\c2ccc(Cl)cc2)C(=O)NCc2ccccc2)cc1,68.8%
13,Fc1ccc(CNc2c3ccccc3nc3ccccc23)c(F)c1,66.5%
14,CC1OC(n2c3ccccc3c3c4c(c5c6ccccc6[nH]c5c32)C(=O)N(CCN2CCCC2)C4=O)CC(O)C1O (stereo not given),41.8%
15,CCOC(=O)c1cc(C(=O)c2cc(OC)c(OC)c(OC)c2)n2ncccc12,-57.2% (active)
16,Cc1ccc(-c2nc(N3CCCNCC3)c3oc(-c4ccc(C)cc4)nc3n2)cc1,70.8%
17,O=C(CSC(=S)n1cnnc1)NC(=O)c1ccccc1,113%
18,Cc1sc2nc(NCCc3c[nH]c4ccc(Cl)cc34)[nH]c(=O)c2c1C,39.7%
19,CC(C)c1ccc(C(=O)Nc2sc3c(c2C(N)=O)CCC(=O)C3)cc1,-11% (active)
20,N#C/C(=C\c1c(-c2ccccc2)[nH]c2ccccc12)C(N)=O,15.7%

# Tested on: SW-620 colon
# Assay: as above
# Settings: 10 µM unless noted
row,SMILES,growth
1,CN(c1cc2ncc(=O)[nH]c2cc1NC(N)=NCc1ccc(Cl)cc1)C1CCCCC1,6.15% (active)
2,O=C1/C(=C\c2ccc3nccnc3c2)SC(=S)N1CCc1ccc(O)cc1,98.2%
3,Cc1ccc(C[P+](c2ccccc2)(c2ccccc2)c2ccccc2)cc1,10.9%
4,COc1ccc(/C=N/C2=C(C#N)C(c3ccccc3)c3ccc4ccccc4c3O2)cc1 (stereo not given),24.3%
5,COCCOc1cc2ncnc(N3CCN(c4cc(S(C)(=O)=O)c(C)cc4Cl)CC3)c2cc1OCCOC,110%
6,C#COc1cccc(Nc2c(C#N)cnc3ncc(NC(=O)CCl)cc23)c1,9.61% [6.25 µM] (active)
7,O=c1[nH]c(-c2ccccc2)nc2sc3cc(O)ccc3c12,101%
8,CN1C(=O)/C(=C\c2nc([P+](c3ccccc3)(c3ccccc3)c3ccccc3)c(N3CCOCC3)o2)SC1=S,96.2%
9,CC(C)Cn1cnc2c(=O)[nH]c(N)nc21,106%
10,CCSc1nc2scc(C)c2c(=O)[nH]1,104%
11,NC(N)=NCCCCCNc1noc(Cc2c[nH]c3cc(Br)ccc23)n1,92.2%
12,Cc1[nH]c(C(=O)Nc2ccccc2OC2CCNCC2)c(Cl)c1Cl,1.77% (active)
13,O=C1NC(=O)C(Cc2ccc(OCc3ccc(-c4ccc(Cl)cc4Cl)cc3)cc2)S1 (stereo not given),67.9%
14,Ic1ccc(OCCCCn2ccnc2)cc1,58.1%
15,Cn1ccnc1C(=O)/C=C/c1ccc(CC(=O)Nc2cc(C(F)(F)F)cc(C(F)(F)F)c2)cc1,70.5%
16,COc1cc2c(cc1OCCCN1CCN(CCCOc3cc4c(cc3OC)C(=O)N3CC(F)(F)C[C@H]3C=N4)CC1)N=C[C@@H]1CC(F)(F)CN1C2=O,-0.878% (active)
17,COc1ccc2c(c1)c(-c1nc(-c3c[nH]c4ccncc34)cs1)cn2C,-63.9% (active)
18,Cc1nc2sc(C(=O)Nc3cccc(Br)c3)c(N)c2cc1C(O)c1ccccc1 (stereo not given),31%
19,Nc1nc(-c2ccc(Cl)cc2)nc2c1sc(=S)n2-c1ccccc1,55.3%
20,O=C(CSc1oc(-c2ccccc2)nc1S(=O)(=O)c1ccccc1)Nc1ccc(F)cc1,96.5%

row,SMILES,growth
1,O=C1Nc2ccccc2/C1=C/c1nc2ccccc2c(=O)[nH]1,102%
2,COc1ccc(C/C(C)=C(\c2ccc(Cl)cc2)c2ccc(OCCN3CCCCC3)cc2)cc1,88.4%
3,O=C(N/N=C/c1ccc(Cl)cc1)c1[nH]c2ccc(Cl)cc2c1-c1ccccc1,37.5%
4,Nc1n[nH]c2ccc([C@H]3[C@@H]4C5CCC(C5)[C@@H]4c4c(ccc5[nH]ncc45)N3S(=O)(=O)C3CC3)cc12 (stereo not given in full),21.9%
5,CC/C(=C(/c1ccc(Cl)cc1)c1ccc(OCCN(C)C)cc1)c1ccc(Cl)cc1,55.8%
6,Cn1cc(-c2nonc2-c2cn(C)c3ccccc23)c2ccccc21,24.5%
7,Clc1ccc(/C=N\N=C\c2ccc(Cl)c(Cl)c2)cc1Cl,53.8%
8,CCN(CC)CCCCCNc1cc(OC(=O)c2ccc(Cl)cc2)cc2cccnc12,105%
9,CC(C)=CCCC(C)c1ccc(C)c2c1OCN(CCCCCO)C2 (stereo not given),94.9%
10,N#Cc1nc(-c2ccc(Cl)cc2)oc1S(=O)(=O)N1CCN(c2ccc(F)cc2)CC1,72.8%
11,COC(=O)[C@]12CCC(C)(C)C[C@H]1[C@H]1/C(=N/OCCc3nn[nH]n3)C[C@@H]3[C@@]4(C)CC[C@H](OC(C)=O)C(C)(C)[C@@H]4CC[C@@]3(C)[C@]1(C)CC2,41.9%
12,COc1ccc(C(=O)C/C(=C\c2ccc(Cl)cc2)C(=O)NCc2ccccc2)cc1,98.2%
13,Fc1ccc(CNc2c3ccccc3nc3ccccc23)c(F)c1,29.8%
14,CC1OC(n2c3ccccc3c3c4c(c5c6ccccc6[nH]c5c32)C(=O)N(CCN2CCCC2)C4=O)CC(O)C1O (stereo not given),17.7%
15,CCOC(=O)c1cc(C(=O)c2cc(OC)c(OC)c(OC)c2)n2ncccc12,33.6%
16,Cc1ccc(-c2nc(N3CCCNCC3)c3oc(-c4ccc(C)cc4)nc3n2)cc1,-49.7% (active)
17,O=C(CSC(=S)n1cnnc1)NC(=O)c1ccccc1,103%
18,Cc1sc2nc(NCCc3c[nH]c4ccc(Cl)cc34)[nH]c(=O)c2c1C,9.09% (active)
19,CC(C)c1ccc(C(=O)Nc2sc3c(c2C(N)=O)CCC(=O)C3)cc1,-43.4% (active)
20,N#C/C(=C\c1c(-c2ccccc2)[nH]c2ccccc12)C(N)=O,56.9%
